# This is one part of a sample in which the strongest signals are shown more often than they occur.
# Assays:
# Test in all cases: glycan array binding signal (z-score within array); higher = stronger binding
# Details in all cases: glycan notation: IUPAC condensed, linker removed
# Fuc(a1-2)Gal = molecular target: Fuc(a1-2)Gal
# In short: (§1)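 Glycan array data came from 3228 arrays in the Consortium for Functional Glycomics database, and only arrays with an available protein sequence were kept. Glycan names were put into IUPAC-condensed notation, and columns mapping to the same glycan were averaged. The binding signal is a within-array Z-score, averaged across arrays of one protein sequence run at different concentrations or buffers and across linkers. A negative Z-score can be read as non-binding.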
# [1] = molecular target: Fuc(a1-2)Gal(b1-4)GlcNAc(b1-2)Man(a1-3)[Fuc(a1-2)Gal(b1-4)GlcNAc(b1-2)Man(a1-6)]Man(b1-4)GlcNAc(b1-4)GlcNAc
# In short: as §1
# [2] = molecular target: Fuc(a1-2)[Gal(a1-3)]Gal(b1-3)GlcNAc
# In short: as §1
# [3] = molecular target: Fuc(a1-2)[Gal(a1-3)]Gal(b1-4)GlcNAc
# In short: as §1
# [4] = molecular target: Fuc(a1-2)[GalNAc(a1-3)]Gal
# In short: as §1
# [5] = molecular target: Fuc(a1-2)[GalNAc(a1-3)]Gal(b1-4)GlcNAc(b1-2)Man
# In short: as §1
# [6] = molecular target: Fuc(a1-2)[GalNAc(a1-3)]Gal(b1-4)GlcNAc(b1-2)Man(a1-3)[Fuc(a1-2)[GalNAc(a1-3)]Gal(b1-4)GlcNAc(b1-2)Man(a1-6)]Man(b1-4)GlcNAc(b1-4)GlcNAc
# In short: as §1
# [7] = molecular target: Fuc(a1-2)[GalNAc(a1-3)]Gal(b1-4)GlcNAc(b1-3)GalNAc
# In short: as §1
# Fuc(a1-3)GlcNAc = molecular target: Fuc(a1-3)GlcNAc
# In short: as §1
# [8] = molecular target: Fuc(a1-3)[Gal(b1-4)]GlcNAc(b1-2)Man
# In short: as §1
# [9] = molecular target: Fuc(a1-3)[GalNAc(b1-4)]GlcNAc
# In short: as §1
# [10] = molecular target: Gal(a1-3)Gal(b1-3)[Fuc(a1-4)]GlcNAc(b1-2)Man(a1-3)[Gal(a1-3)Gal(b1-3)[Fuc(a1-4)]GlcNAc(b1-2)Man(a1-6)]Man(b1-4)GlcNAc(b1-4)GlcNAc
# In short: as §1
# [11] = molecular target: Gal(a1-3)Gal(b1-4)[Fuc(a1-3)]GlcNAc(b1-2)Man(a1-3)[Gal(a1-3)Gal(b1-4)[Fuc(a1-3)]GlcNAc(b1-2)Man(a1-6)]Man(b1-4)GlcNAc(b1-4)GlcNAc
# In short: as §1
# [12] = molecular target: Gal(a1-4)Gal(b1-3)GlcNAc(b1-2)Man(a1-3)[Gal(a1-4)Gal(b1-3)GlcNAc(b1-2)Man(a1-6)]Man(b1-4)GlcNAc(b1-4)GlcNAc
# In short: as §1
# [13] = molecular target: Gal(a1-4)Gal(b1-4)GlcNAc(b1-3)Gal(b1-4)Glc
# In short: as §1
# Gal(b1-2)Gal = molecular target: Gal(b1-2)Gal
# In short: as §1
# [14] = molecular target: Gal(b1-3)GalNAc(b1-4)Gal(b1-4)Glc
# In short: as §1
# [15] = molecular target: Gal(b1-3)GlcNAc(b1-2)[Gal(b1-3)GlcNAc(b1-6)]Man(a1-6)[Gal(b1-3)GlcNAc(b1-2)Man(a1-3)]Man(b1-4)GlcNAc(b1-4)GlcNAc
# In short: as §1
# Gal(b1-3)GlcNAc6S = molecular target: Gal(b1-3)GlcNAc6S
# In short: as §1
# [16] = molecular target: Gal(b1-4)GlcNAc(b1-2)Man(a1-3)[GlcNAc(b1-2)Man(a1-6)]Man(b1-4)GlcNAc(b1-4)GlcNAc
# In short: as §1
# [17] = molecular target: Gal(b1-4)GlcNAc(b1-3)Gal(b1-4)GlcNAc(b1-3)Gal(b1-4)GlcNAc(b1-3)Gal(b1-4)GlcNAc(b1-2)[Gal(b1-4)GlcNAc(b1-3)Gal(b1-4)GlcNAc(b1-3)Gal(b1-4)GlcNAc(b1-3)Gal(b1-4)GlcNAc(b1-6)]Man(a1-6)[Gal(b1-4)GlcNAc(b1-3)Gal(b1-4)GlcNAc(b1-3)Gal(b1-4)GlcNAc(b1-3)Gal(b1-4)GlcNAc(b1-2)Man(a1-3)]Man(b1-4)GlcNAc(b1-4)[Fuc(a1-6)]GlcNAc
# In short: as §1
# [18] = molecular target: Gal(b1-4)GlcNAc(b1-3)Gal(b1-4)GlcNAc(b1-3)Gal(b1-4)GlcNAc(b1-3)Gal(b1-4)GlcNAc(b1-3)Gal(b1-4)GlcNAc(b1-2)Man(a1-3)[Gal(b1-4)GlcNAc(b1-3)Gal(b1-4)GlcNAc(b1-3)Gal(b1-4)GlcNAc(b1-3)Gal(b1-4)GlcNAc(b1-3)Gal(b1-4)GlcNAc(b1-2)Man(a1-6)]Man(b1-4)GlcNAc(b1-4)GlcNAc
# In short: as §1
# [19] = molecular target: Gal(b1-4)GlcNAc(b1-3)Gal(b1-4)GlcNAc(b1-3)Gal(b1-4)GlcNAc(b1-3)Gal(b1-4)GlcNAc(b1-3)Gal(b1-4)GlcNAc(b1-2)[Gal(b1-4)GlcNAc(b1-3)Gal(b1-4)GlcNAc(b1-3)Gal(b1-4)GlcNAc(b1-3)Gal(b1-4)GlcNAc(b1-3)Gal(b1-4)GlcNAc(b1-6)]Man(a1-6)[Gal(b1-4)GlcNAc(b1-3)Gal(b1-4)GlcNAc(b1-3)Gal(b1-4)GlcNAc(b1-3)Gal(b1-4)GlcNAc(b1-3)Gal(b1-4)GlcNAc(b1-2)Man(a1-3)]Man(b1-4)GlcNAc(b1-4)[Fuc(a1-6)]GlcNAc
# In short: as §1
# Gal4S(b1-4)GlcNAc = molecular target: Gal4S(b1-4)GlcNAc
# In short: as §1
# Gal6S(b1-3)GlcNAc6S = molecular target: Gal6S(b1-3)GlcNAc6S
# In short: as §1
# [20] = molecular target: GalNAc(b1-4)GlcNAc(b1-3)GalNAc(b1-4)GlcNAc
# In short: as §1
# GlcA(b1-6)Gal = molecular target: GlcA(b1-6)Gal
# In short: as §1
# [21] = molecular target: GlcNAc(a1-4)Gal(b1-4)GlcNAc(b1-3)Gal(b1-4)GlcNAc(b1-3)Gal(b1-4)GlcNAc
# In short: as §1
# [22] = molecular target: GlcNAc(a1-4)Gal(b1-4)GlcNAc(b1-3)Gal(b1-4)[Fuc(a1-3)]GlcNAc(b1-3)Gal(b1-4)[Fuc(a1-3)]GlcNAc
# In short: as §1
# [23] = molecular target: GlcNAc(b1-3)Gal(b1-4)GlcNAc(b1-2)Man(a1-3)[GlcNAc(b1-3)Gal(b1-4)GlcNAc(b1-2)Man(a1-6)]Man(b1-4)GlcNAc(b1-4)GlcNAc
# In short: as §1
# [24] = molecular target: GlcNAc(b1-3)Gal(b1-4)GlcNAc(b1-3)Gal(b1-4)GlcNAc(b1-3)Gal(b1-4)GlcNAc(b1-2)Man(a1-3)[GlcNAc(b1-3)Gal(b1-4)GlcNAc(b1-3)Gal(b1-4)GlcNAc(b1-3)Gal(b1-4)GlcNAc(b1-2)Man(a1-6)]Man(b1-4)GlcNAc(b1-4)[Fuc(a1-6)]GlcNAc
# In short: as §1
# [25] = molecular target: GlcNAc(b1-3)Gal(b1-4)GlcNAc(b1-3)Gal(b1-4)GlcNAc(b1-3)Gal(b1-4)GlcNAc(b1-2)[GlcNAc(b1-3)Gal(b1-4)GlcNAc(b1-3)Gal(b1-4)GlcNAc(b1-3)Gal(b1-4)GlcNAc(b1-6)]Man(a1-6)[GlcNAc(b1-3)Gal(b1-4)GlcNAc(b1-3)Gal(b1-4)GlcNAc(b1-3)Gal(b1-4)GlcNAc(b1-2)Man(a1-3)]Man(b1-4)GlcNAc(b1-4)[Fuc(a1-6)]GlcNAc
# In short: as §1
# [26] = molecular target: GlcNAc(b1-3)[GlcNAc(b1-4)][GlcNAc(b1-6)]GlcNAc
# In short: as §1
# Man(a1-3)[Man(a1-6)]Man = molecular target: Man(a1-3)[Man(a1-6)]Man
# In short: as §1
# [27] = molecular target: Neu5Ac(a2-3)Gal(b1-3)GlcNAc(b1-3)Gal(b1-3)GlcNAc
# In short: as §1
# [28] = molecular target: Neu5Ac(a2-3)Gal(b1-3)[Fuc(a1-4)]GlcNAc
# In short: as §1
# [29] = molecular target: Neu5Ac(a2-3)Gal(b1-3)[Neu5Ac(a2-6)]GalNAc
# In short: as §1
# [30] = molecular target: Neu5Ac(a2-3)Gal(b1-4)GlcNAc
# In short: as §1
# [31] = molecular target: Neu5Ac(a2-3)Gal(b1-4)GlcNAc(b1-2)Man
# In short: as §1
# [32] = molecular target: Neu5Ac(a2-3)Gal(b1-4)GlcNAc(b1-3)Gal(b1-3)GlcNAc
# In short: as §1
# [33] = molecular target: Neu5Ac(a2-3)Gal(b1-4)GlcNAc6S
# In short: as §1
# [34] = molecular target: Neu5Ac(a2-3)Gal(b1-4)[Fuc(a1-3)]GlcNAc(b1-3)GalNAc
# In short: as §1
# [35] = molecular target: Neu5Ac(a2-3)Gal(b1-4)[Fuc(a1-3)]GlcNAc6S
# In short: as §1
# [36] = molecular target: Neu5Ac(a2-6)Gal(b1-4)GlcNAc(b1-2)Man(a1-6)[Gal(b1-4)GlcNAc(b1-2)Man(a1-3)]Man(b1-4)GlcNAc(b1-4)GlcNAc
# In short: as §1
# [37] = molecular target: Neu5Ac(a2-6)Gal(b1-4)GlcNAc(b1-2)Man(a1-6)[GlcNAc(b1-2)Man(a1-3)]Man(b1-4)GlcNAc(b1-4)GlcNAc
# In short: as §1
# [38] = molecular target: Neu5Ac(a2-6)Gal(b1-4)GlcNAc(b1-3)Gal(b1-4)GlcNAc(b1-3)Gal(b1-4)GlcNAc(b1-2)Man(a1-3)[Neu5Ac(a2-6)Gal(b1-4)GlcNAc(b1-3)Gal(b1-4)GlcNAc(b1-3)Gal(b1-4)GlcNAc(b1-2)Man(a1-6)]GalNAc
# In short: as §1
# [39] = molecular target: Neu5Ac(a2-6)GlcNAc(b1-4)GlcNAc
# In short: as §1
# [40] = molecular target: Neu5Ac(a2-8)Neu5Ac(a2-8)Neu5Ac(a2-3)[Gal(b1-3)GalNAc(b1-4)]Gal(b1-4)Glc
# In short: as §1
# Neu5Gc(a2-3)Gal(b1-4)Glc = molecular target: Neu5Gc(a2-3)Gal(b1-4)Glc
# In short: as §1
binder,measurement,setting,value
"RbmA (Vibrio cholerae), A0A2H4NFB8 (protein) MSNFKGSIMNKRHYYLASCLALLFSTASYAEVDCELQPVIEANLSLNQNQLASNGGYISSQLGIRNESCETVKFKYWLSIKGPEGIYFPAKAVVGVDTAQQESDALTDGRMLNVTRGFWVPEYMADGKYTVSLQVVAENGEVFKANQEFVKGGDLNSLPELNGLTIDIKNQFGINSVESTGGFVPFTIDLNNGREGEAKVEFWMTAVGPDGLIIPVHSREKWMIIAGNTFSKVRGINFDKSYPAGEYTINAQVVDIVSGERVEQLMTVVKK",glycan array binding signal (z-score),Fuc(a1-2)Gal,0.097
same,glycan array binding signal (z-score),[1],3.71
same,glycan array binding signal (z-score),[2],1.13
same,glycan array binding signal (z-score),[3],-0.42
same,glycan array binding signal (z-score),[4],0.428
same,glycan array binding signal (z-score),[5],-0.393
same,glycan array binding signal (z-score),[6],-0.735
same,glycan array binding signal (z-score),[7],2.25
same,glycan array binding signal (z-score),Fuc(a1-3)GlcNAc,-0.597
same,glycan array binding signal (z-score),[8],-0.564
same,glycan array binding signal (z-score),[9],-0.002
same,glycan array binding signal (z-score),[10],-0.276
same,glycan array binding signal (z-score),[11],0.837
same,glycan array binding signal (z-score),[12],0.508
same,glycan array binding signal (z-score),[13],0.028
same,glycan array binding signal (z-score),Gal(b1-2)Gal,-0.082
same,glycan array binding signal (z-score),[14],0.503
same,glycan array binding signal (z-score),[15],-0.69
same,glycan array binding signal (z-score),Gal(b1-3)GlcNAc6S,-0.734
same,glycan array binding signal (z-score),[16],-0.515
same,glycan array binding signal (z-score),[17],4.03
same,glycan array binding signal (z-score),[18],5.93
same,glycan array binding signal (z-score),[19],7.99
same,glycan array binding signal (z-score),Gal4S(b1-4)GlcNAc,3.32
same,glycan array binding signal (z-score),Gal6S(b1-3)GlcNAc6S,-0.99
same,glycan array binding signal (z-score),[20],2.09
same,glycan array binding signal (z-score),GlcA(b1-6)Gal,-0.721
same,glycan array binding signal (z-score),[21],3.48
same,glycan array binding signal (z-score),[22],4.35
same,glycan array binding signal (z-score),[23],-0.474
same,glycan array binding signal (z-score),[24],3.92
same,glycan array binding signal (z-score),[25],0.187
same,glycan array binding signal (z-score),[26],0.095
same,glycan array binding signal (z-score),Man(a1-3)[Man(a1-6)]Man,0.76
same,glycan array binding signal (z-score),[27],-0.516
same,glycan array binding signal (z-score),[28],-1.17
same,glycan array binding signal (z-score),[29],0.382
same,glycan array binding signal (z-score),[30],-0.847
same,glycan array binding signal (z-score),[31],3.52
same,glycan array binding signal (z-score),[32],-0.862
same,glycan array binding signal (z-score),[33],3
same,glycan array binding signal (z-score),[34],3.93
same,glycan array binding signal (z-score),[35],-0.009
same,glycan array binding signal (z-score),[36],-0.289
same,glycan array binding signal (z-score),[37],-0.799
same,glycan array binding signal (z-score),[38],1.63
same,glycan array binding signal (z-score),[39],-0.396
same,glycan array binding signal (z-score),[40],-0.211
same,glycan array binding signal (z-score),Neu5Gc(a2-3)Gal(b1-4)Glc,0.337
